# Data: PMC7862700, “An all-to-all approach to the identification of sequence-specific readers for epigenetic DNA modifications on cytosine”
# Tests used:
# Test in all cases: DAPPL (digital affinity profiling via proximity ligation, sequencing); 10 mM Tris-HCl pH 7.5, 50 mM NaCl, 1 mM DTT, 4% glycerol, room temperature, 30 min; GST-TFs on glutathione beads, 16-mer random dsDNA library, 0.1% formaldehyde crosslink after washing; high values mean tight binding
# Details in all cases: protein: recombinant; tags: N-terminal GST; dsDNA, one strand shown
# ELK1 = target: T1, ELK1 (Homo sapiens, UniProt P19419 1-428)
# T1 sequence: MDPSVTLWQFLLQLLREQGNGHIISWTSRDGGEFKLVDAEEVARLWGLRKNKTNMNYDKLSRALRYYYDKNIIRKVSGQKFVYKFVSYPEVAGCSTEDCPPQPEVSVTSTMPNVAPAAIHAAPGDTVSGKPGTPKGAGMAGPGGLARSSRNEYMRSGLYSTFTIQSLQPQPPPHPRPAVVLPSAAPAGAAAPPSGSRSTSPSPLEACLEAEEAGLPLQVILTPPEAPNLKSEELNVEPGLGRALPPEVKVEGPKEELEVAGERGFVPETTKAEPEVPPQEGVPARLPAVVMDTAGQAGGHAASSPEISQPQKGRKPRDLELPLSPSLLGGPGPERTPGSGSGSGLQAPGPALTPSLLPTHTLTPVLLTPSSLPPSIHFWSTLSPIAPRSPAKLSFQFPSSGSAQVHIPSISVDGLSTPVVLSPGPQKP
# Outline: (§1)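 Beads coated with glutathione captured GST-fused human transcription factors that had been expressed in yeast, and the factors were then given DNA barcodes and pooled with a tag-only sample. The pools were incubated with 200 nmole of a random double-stranded 16-mer DNA library in Tris/NaCl/DTT/glycerol buffer for 30 min at room temperature, washed, crosslinked with 0.1% formaldehyde and proximity-ligated with BsaI/T4 ligase at 37 °C for 1 h. PCR amplification and Illumina NextSeq500 sequencing came last. Binding signal is each hexamer's read frequency for a factor divided by its frequency for the tag-only sample.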
# GABPA = target: T2, GABPA (Homo sapiens, UniProt Q06546 1-454)
# T2 sequence: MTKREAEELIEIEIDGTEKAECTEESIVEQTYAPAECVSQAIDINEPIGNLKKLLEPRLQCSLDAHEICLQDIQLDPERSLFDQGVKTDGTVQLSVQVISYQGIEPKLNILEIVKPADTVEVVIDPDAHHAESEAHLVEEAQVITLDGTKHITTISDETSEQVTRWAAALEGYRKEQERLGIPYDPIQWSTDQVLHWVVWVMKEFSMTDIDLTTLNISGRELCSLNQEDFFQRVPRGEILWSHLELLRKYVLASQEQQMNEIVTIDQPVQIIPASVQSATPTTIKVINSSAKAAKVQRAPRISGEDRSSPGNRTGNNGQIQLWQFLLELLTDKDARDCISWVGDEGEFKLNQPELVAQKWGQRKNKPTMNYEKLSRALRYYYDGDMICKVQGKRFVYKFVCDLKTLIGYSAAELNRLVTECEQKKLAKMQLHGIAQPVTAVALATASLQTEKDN
# Outline: as §1
# ERG = target: T3, ERG (Homo sapiens, UniProt P11308 1-479)
# T3 sequence: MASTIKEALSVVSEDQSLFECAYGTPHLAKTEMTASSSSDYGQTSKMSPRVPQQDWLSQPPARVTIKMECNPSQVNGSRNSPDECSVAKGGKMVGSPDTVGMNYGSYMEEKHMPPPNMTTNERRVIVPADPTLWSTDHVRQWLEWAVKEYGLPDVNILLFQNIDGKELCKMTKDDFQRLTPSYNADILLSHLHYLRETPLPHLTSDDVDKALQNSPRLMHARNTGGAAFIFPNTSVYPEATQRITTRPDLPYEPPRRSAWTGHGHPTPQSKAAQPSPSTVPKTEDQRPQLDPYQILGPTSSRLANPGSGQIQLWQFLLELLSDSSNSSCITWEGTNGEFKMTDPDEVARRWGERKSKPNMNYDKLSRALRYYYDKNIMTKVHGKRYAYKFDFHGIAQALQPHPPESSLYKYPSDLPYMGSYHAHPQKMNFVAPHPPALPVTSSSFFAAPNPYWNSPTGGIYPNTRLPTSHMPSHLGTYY
# Outline: as §1
# ELF1 = ELF1 (Homo sapiens, UniProt P32519 1-619)
# Outline: as §1
# EHF = target: T4, EHF (Homo sapiens, UniProt Q9NZC4 1-300)
# T4 sequence: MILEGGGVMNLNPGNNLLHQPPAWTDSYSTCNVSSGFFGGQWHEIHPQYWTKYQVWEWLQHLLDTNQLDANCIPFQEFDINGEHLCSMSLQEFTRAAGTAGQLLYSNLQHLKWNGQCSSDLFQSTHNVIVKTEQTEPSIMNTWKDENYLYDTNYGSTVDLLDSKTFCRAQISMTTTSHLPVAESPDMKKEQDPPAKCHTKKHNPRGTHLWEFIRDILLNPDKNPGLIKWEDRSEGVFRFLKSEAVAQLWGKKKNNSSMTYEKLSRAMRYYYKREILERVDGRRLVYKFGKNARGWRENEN
# Outline: as §1
# SPIB = SPIB (Homo sapiens, UniProt Q01892 1-262)
# Outline: as §1
# ELK3 = target: T5, ELK3 (Homo sapiens, UniProt P41970 1-407)
# T5 sequence: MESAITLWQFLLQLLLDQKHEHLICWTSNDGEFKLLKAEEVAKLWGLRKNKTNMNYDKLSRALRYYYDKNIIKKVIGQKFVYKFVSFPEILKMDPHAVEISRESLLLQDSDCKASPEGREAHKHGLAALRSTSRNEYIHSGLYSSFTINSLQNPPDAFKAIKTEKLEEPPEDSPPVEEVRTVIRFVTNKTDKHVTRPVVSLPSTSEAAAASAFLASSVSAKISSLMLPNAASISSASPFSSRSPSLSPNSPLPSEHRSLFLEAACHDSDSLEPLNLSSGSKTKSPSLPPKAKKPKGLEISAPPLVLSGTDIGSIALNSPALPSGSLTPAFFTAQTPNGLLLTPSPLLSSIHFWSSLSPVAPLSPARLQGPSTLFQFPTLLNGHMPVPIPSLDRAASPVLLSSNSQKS
# Outline: as §1
# SPIC = target: T6, SPIC (Homo sapiens, UniProt Q8N5J4 1-248)
# T6 sequence: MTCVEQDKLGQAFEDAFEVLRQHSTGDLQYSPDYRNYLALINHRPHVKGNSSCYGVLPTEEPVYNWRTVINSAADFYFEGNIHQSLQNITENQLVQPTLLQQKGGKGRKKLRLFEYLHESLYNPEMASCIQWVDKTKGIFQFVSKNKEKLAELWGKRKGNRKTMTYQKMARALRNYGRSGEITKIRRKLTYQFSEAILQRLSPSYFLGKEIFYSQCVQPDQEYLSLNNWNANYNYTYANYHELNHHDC
# Outline: as §1
# ELF4 = ELF4 (Homo sapiens, UniProt Q99607 1-663)
# Outline: as §1
# ELF1, sequence (P32519 whole entry): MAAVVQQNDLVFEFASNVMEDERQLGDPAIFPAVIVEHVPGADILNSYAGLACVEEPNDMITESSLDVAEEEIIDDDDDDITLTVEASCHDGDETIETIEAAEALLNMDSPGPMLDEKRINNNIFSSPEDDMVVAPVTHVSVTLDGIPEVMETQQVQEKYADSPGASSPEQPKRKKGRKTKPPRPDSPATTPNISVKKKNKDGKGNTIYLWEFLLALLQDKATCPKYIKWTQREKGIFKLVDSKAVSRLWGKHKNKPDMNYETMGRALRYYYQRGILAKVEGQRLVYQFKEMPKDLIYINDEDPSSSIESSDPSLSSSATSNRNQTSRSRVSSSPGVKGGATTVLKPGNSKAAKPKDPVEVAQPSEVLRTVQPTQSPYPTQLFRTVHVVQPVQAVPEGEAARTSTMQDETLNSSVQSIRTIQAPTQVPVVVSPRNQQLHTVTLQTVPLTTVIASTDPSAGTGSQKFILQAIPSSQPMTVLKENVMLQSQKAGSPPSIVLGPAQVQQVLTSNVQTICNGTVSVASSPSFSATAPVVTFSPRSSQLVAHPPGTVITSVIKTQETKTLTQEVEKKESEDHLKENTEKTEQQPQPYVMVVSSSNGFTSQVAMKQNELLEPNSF
# ELF4, sequence (Q99607 whole entry): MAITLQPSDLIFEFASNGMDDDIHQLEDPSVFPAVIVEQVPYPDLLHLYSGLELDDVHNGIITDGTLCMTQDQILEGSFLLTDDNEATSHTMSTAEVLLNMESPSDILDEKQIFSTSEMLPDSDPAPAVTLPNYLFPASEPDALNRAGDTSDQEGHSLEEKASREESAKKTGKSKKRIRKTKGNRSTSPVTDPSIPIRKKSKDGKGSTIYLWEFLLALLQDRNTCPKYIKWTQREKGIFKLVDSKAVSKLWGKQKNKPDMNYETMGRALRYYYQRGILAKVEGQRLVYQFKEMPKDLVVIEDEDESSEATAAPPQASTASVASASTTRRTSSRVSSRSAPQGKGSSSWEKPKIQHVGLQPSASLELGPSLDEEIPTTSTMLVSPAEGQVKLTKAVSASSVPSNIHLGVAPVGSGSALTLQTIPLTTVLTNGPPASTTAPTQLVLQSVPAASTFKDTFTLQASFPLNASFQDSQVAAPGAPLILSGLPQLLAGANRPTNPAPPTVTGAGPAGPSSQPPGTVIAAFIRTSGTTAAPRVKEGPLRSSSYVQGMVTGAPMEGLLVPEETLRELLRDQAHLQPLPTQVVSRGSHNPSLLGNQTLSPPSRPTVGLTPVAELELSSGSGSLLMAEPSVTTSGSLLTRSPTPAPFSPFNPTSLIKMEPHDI
# SPIB, sequence (Q01892 whole entry): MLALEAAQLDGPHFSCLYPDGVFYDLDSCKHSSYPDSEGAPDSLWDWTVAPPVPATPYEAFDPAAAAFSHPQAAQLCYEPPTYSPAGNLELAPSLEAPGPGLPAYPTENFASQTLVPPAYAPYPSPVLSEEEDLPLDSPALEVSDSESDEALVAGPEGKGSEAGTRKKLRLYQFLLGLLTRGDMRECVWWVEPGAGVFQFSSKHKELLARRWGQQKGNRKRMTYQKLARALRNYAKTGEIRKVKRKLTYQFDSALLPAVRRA
sequence,measurement,setting,value
CGTTTA,binding signal,ELK1,"1.08 fold enrichment (6-mer frequency, TF over GST control)"
same,binding signal,GABPA,"1.13 fold enrichment (6-mer frequency, TF over GST control)"
same,binding signal,ERG,"1.05 fold enrichment (6-mer frequency, TF over GST control)"
same,binding signal,ELF1,"1.06 fold enrichment (6-mer frequency, TF over GST control)"
same,binding signal,EHF,"1.06 fold enrichment (6-mer frequency, TF over GST control)"
same,binding signal,SPIB,"1.11 fold enrichment (6-mer frequency, TF over GST control)"
same,binding signal,ELK3,"1.12 fold enrichment (6-mer frequency, TF over GST control)"
same,binding signal,SPIC,"1.03 fold enrichment (6-mer frequency, TF over GST control)"
same,binding signal,ELF4,"1.07 fold enrichment (6-mer frequency, TF over GST control)"
